The campaign covered roughly 68,000 compounds. About 2,700 (4%) showed an effect of 50% or more. What follows is part of a selection rich in strong results, with near analogues and random picks from the rest.
Each compound was assayed on Plasmodium berghei (assay: Screen against P. berghei liver stage (PbLuc), transformed with Luciferase, at 2uM). Settings: tested at 2 uM.
Format: functional, HepG2

Row | SMILES | INHIBITION [%]
1 | CC(C)=CCS(=O)(=O)Cc1nc(C(C)C)no1 | 34.69
2 | CN1CCC2(CC1)CN(C(=O)c1ccncc1)Cc1ccccc12 | 56.25
3 | CCN1CCC2(COCc3c(C)nc(N4CCOCC4)nc32)C1 (stereo not given) | -9.91
4 | Cc1cc(F)ccc1N1CCC(N2C[C@@H](CN(C)C)[C@@H](CO)C2)CC1 | 35.54
5 | CCN(Cc1ccoc1)C(=O)C1CCN(C(=O)OC(C)(C)C)C1 (stereo not given) | 30.25
6 | COc1ccc(Cl)cc1CS(=O)(=O)Cc1nc(C2CC2)no1 | 7.46
7 | CN(C)c1nc(N2CCCC2)nc2c1CCN(Cc1nccn1C)CC2 | 55.92
8 | O=S1(=O)COCCN1Cc1ccc(Cl)c(Cl)c1 | -31.95
9 | Cc1cc(C(=O)NCc2c(C)nn(C)c2C)nc(N2CCCC2)n1 | -70.38
10 | COC(=O)[C@@H]1Cc2ncn(C)c2CN1S(=O)(=O)c1ccc(Cl)cc1 | 57.85
11 | O=C(NC1CCN(c2ccccc2Br)C1)c1c[nH]nn1 (stereo not given) | 53.81
12 | Cc1cc(CNc2nccc(N)n2)c2[nH]c(C)c(C)c2c1 | -5.41
13 | CCc1ccc(CN2CCC3(CC2)C(=O)N(C)CCN3CC)cc1 | 47.42
14 | Cc1nn(C)c(N(C)C)c1CNCc1cccc(CN(C)C(C)C)c1 | 44.39
15 | CC(C)(C)c1nnc(CN2CCCC2Cn2cncn2)o1 (stereo not given) | -13.06
16 | CCC(=O)Nc1cccc(OCC(=O)N(C)Cc2nc(C)c[nH]2)c1 | 53.13
17 | CO[C@@H]1CO[C@@]2(CCCN(C(=O)C3CC=CC3)C2)C1 | -29.49
18 | NC(=O)CN1C(=O)CO[C@H]2CN(Cc3ccc(Cl)cc3)C[C@H]21 | 58.4
19 | O=C1N(CC2CC2)CCC12CCN(c1ncccn1)CC2 | 8.37
20 | c1ccc(Cc2noc(CN3CCc4cncnc4C3)n2)cc1 | 56.02
21 | Cc1nc(-c2ccccc2)n(CC(=O)NC2CCCC2)n1 | 37.68
22 | Cc1cccc(CN(Cc2ccc(C)o2)C2CC(C)(C)NC(C)(C)C2)n1 | 29.73
23 | O=C(CCC(=O)NCc1cccc(Br)c1)NCCN1CCCC1 | -64.94
24 | CCCN1C[C@H](NC(=O)c2ccccc2F)[C@@H](c2ccc(OC)cc2)C1 | 16.55
25 | CCCc1cc(C(=O)N[C@@H]2CC[C@@H](N3CCOCC3)[C@@H]2O)no1 | 4.06

Row | SMILES | INHIBITION [%]
26 | CCn1nc(C)c2nc(C)nc(NCCc3ccc(C)cc3)c21 | 9.79
27 | CS(=O)(=O)Cc1ccc(CNC(=O)c2cccnc2O)cc1 | -4.5
28 | CCc1nc2ccccc2c(=O)n1CC1(O)CCN(C(=O)COC)CC1 | 56.99
29 | CCc1nnc(Nc2cccc(C3CCN(C)CC3)n2)s1 | 7.64
30 | CCNC(=O)O[C@H]1COCCN(c2nc3ccccc3s2)C1 | 29.85
31 | CSc1cccc(CN(C)C(=O)Nc2nc(C)n(C)n2)c1 | 4.12
32 | CN(C)C(CNCc1nc(-c2ccsc2)no1)c1ccco1 (stereo not given) | 11.18
33 | Cc1cc(C(F)(F)F)cc(N2C[C@@H](CN(C)CCO)[C@@H](CO)C2)n1 | 50.97
34 | OCCOCc1n[nH]c2c1CN(Cc1ccccn1)C2 | 2.69
35 | Cc1nc(CNC(=O)NC(C)c2ccc3c(c2)OCCO3)cs1 (stereo not given) | 21.69
36 | O=C(C1CC1)N1CCC(O)(CN2CCN(c3ccccc3)CC2)C1 (stereo not given) | 0.64
37 | COCC1Cn2nnc(-c3cnn(C)c3)c2CN1Cc1ccsc1 (stereo not given) | 33.14
38 | Cc1cccc(CNC2CCCc3c2cnn3Cc2ccccc2)c1 (stereo not given) | -2.26
39 | Cn1c(N)nnc1SCC1OCCc2ccccc21 (stereo not given) | 18.52
40 | COCC(=O)N1CCO[C@H]2[C@H](OC)CC[C@@H]21 | 7.86
41 | Cc1cc(NC(=O)CN2CCN(c3nccs3)C(C)C2)no1 (stereo not given) | -2.82
42 | CN1[C@@H](C(=O)NCC2CC2)C[C@@H]2CN(Cc3ccsc3)C[C@@H]21 | 59.5
43 | c1cnn(CC2CN(CCc3ccncc3)CCO2)c1 (stereo not given) | 17.11
44 | COc1ccc2c(C)c(C(=O)NCC3CN(S(C)(=O)=O)CCO3)oc2c1 (stereo not given) | 60.71
45 | CN(c1ccc(C(N)=O)nn1)C1CCC1 | -35.26
46 | Cc1nc(-c2cc(Cl)c3c(c2)CC(CN)O3)c[nH]1 (stereo not given) | 74.44
47 | CC/C(C)=C/CCN1CCN(C)C2(CCNC(=O)CC2)C1 (stereo not given) | 20.2
48 | CCC(O)CN1CCN(C(=O)c2cccn2Cc2ccncc2)CC1 (stereo not given) | -21.72
49 | Cc1cccc2cc(CO)c(N3Cc4cnc(C(C)(C)C)nc4C3)nc12 | 30.89
50 | Cc1occc1C(=O)N1CCC2(CCN(Cc3nccs3)CC2)C1 | -114.33

Row | SMILES | INHIBITION [%]
51 | O=C(Cn1cnnn1)NCC1(O)CCCc2ccccc21 (stereo not given) | -4.62
52 | CCOc1ccc(C(=O)N(Cc2cnn(C)c2)C(C)C)cc1OCC | 23.42
53 | Cc1cccc(CNC(Cc2ccsc2)c2nccs2)n1 (stereo not given) | 24.13
54 | Cc1nc(CN2CCCC(N(C)Cc3nnc(C4CC4)o3)C2)no1 (stereo not given) | -10.47
55 | COc1cc(C)nc(N2CCN(C(=O)COCC3CC3)CC2)n1 | 4.19
56 | CN(Cc1ccc(F)cc1)CC1(O)CCN(C(=O)c2ccn(C)n2)C1 (stereo not given) | -21.42
57 | Cc1nc(-c2ccccc2C)n(CC(=O)NC2CCCC2)n1 | 31.57
58 | Cc1cc(C)nc(N2CCC(CNC(=O)c3ccccn3)CC2)n1 | 27.39
59 | Cc1[nH]c2c(C)ccc(C)c2c1CC(=O)NCCNc1cccnc1 | 64.92
60 | CCCc1noc(C2CC(=O)N(Cc3ccccc3)C2)n1 (stereo not given) | 39.58
61 | O=C(NCc1nnc2n1CCC2)N1CCC2(CCCCC2)CC1 | 26.74
62 | CSCCC(NC(N)=O)C(=O)NCc1c(C)nn(-c2ccccc2)c1C (stereo not given) | -58.01
63 | O=C1CO[C@@H]2CN(S(=O)(=O)c3ccccc3)C[C@H]2N1CC1CC1 | -30.12
64 | CC=C(C)C(=O)NS(=O)(=O)c1ccc(C(F)(F)F)cn1 | -31.15
65 | Cc1nc2c(c(Nc3ccccn3)n1)CN(S(C)(=O)=O)CC2 | -48.89
66 | CN(Cc1ccc(F)cc1)C(=O)CN1CCCC(Cn2cncn2)C1 (stereo not given) | 2.08
67 | CN1CC2(CCN(C(=O)c3[nH]cnc3-c3ccccc3)C2)OC1=O (stereo not given) | 14.96
68 | Cc1cnc(C)c(N2CCN(CC3CCCO3)CC2)n1 (stereo not given) | -18.84
69 | O=C(O)[C@@H]1CN(Cc2c[nH]c(CC3CCCC3)n2)C[C@H]1c1ccncc1 | 25.35
70 | Clc1ccc(C2(CNC3=NCCN3)CC2)cc1 | 53.98
71 | CCN(C(=O)c1cc(C)nc2ccccc12)C1CC(=O)NC1=O (stereo not given) | 10.93
72 | CC(=O)NCCNC(=O)Nc1ccc(C)cc1OCc1ccccc1 | 3.22
73 | CCCC(NC(=O)c1cncc(C)c1)c1nnn[nH]1 (stereo not given) | -10.41
74 | Cc1ocnc1C(=O)N(C)[C@@H]1CC[C@@H](Oc2ccccc2)[C@@H]1O | 67.27
75 | CC(=O)N1CCN(C(=O)c2snnc2C)[C@H]2CS(=O)(=O)C[C@H]21 | -3.73

Row | SMILES | INHIBITION [%]
76 | OCCN(Cc1nc(-c2ccc3c(c2)OCO3)no1)Cc1cccs1 | -49.59
77 | O=c1[nH]c(-c2ccc(F)cc2)nc2c1CCNC2 | 53.66
78 | Cc1nc(CN(C)C2CCN(CCCc3ccccc3)C2)no1 (stereo not given) | 16.25
79 | CCCN1CCN(Cc2cn(CCC(N)=O)c3ccccc23)CC1 | 38.62
80 | Cc1cnn(CC2CN(C=C3NN=C(c4occc4C)O3)CCO2)c1 (stereo not given) | -32.2
81 | CC(C)N(Cc1cccnc1)C(=O)CCSc1ccc(C#N)cc1 | 16.72
82 | CO[C@@H]1CCN(Cc2nccs2)C[C@@H]1Cc1cccc(C)c1 | 10.17
83 | CCN1C[C@@H]2CN(S(=O)(=O)c3cccs3)C[C@@H]2C1=O | 62.25
84 | CN1CC(=O)c2sc(NCCc3ccccc3)nc2C1 | -24.17
85 | CCn1ncc(S(=O)(=O)NC(C)c2cc(OC)ccc2OC)c1C (stereo not given) | 0.08
86 | Cc1ccc(C(=O)N2CCOCC3(CCN(C4CCOCC4)C3)C2)o1 (stereo not given) | 14.89
87 | Cn1ccnc1SCCNC1CCN(c2ncccn2)CC1 | 50.98
88 | C=c1ccoc1=C1NN=C(CNCCn2cccn2)O1 | 58.49
89 | CC(C)c1nc(CN(C)C2CCN(Cc3nnc(C4CC4)o3)C2)no1 (stereo not given) | 37.9
90 | CC1CN(CC(=O)NC2CCOCC2)CCN1Cc1nccn1C (stereo not given) | -0.99
91 | CCNC(=O)c1ncn2c1CN(C)S(=O)(=O)c1ccccc1-2 | -64.43
92 | CCNc1nc2c(s1)C(=O)CN(C(=O)NCCc1ccccc1)C2 | 12.31
93 | CC(C)NC(=O)CCCn1cnc2ccccc2c1=O | 35.43
94 | COc1ccccc1OC1CCN(C(=O)CCCn2ccnc2)CC1 | 29.9
95 | COCCCN1CCC(C(=O)c2cc(F)ccc2F)CC1 | -6.4
96 | Cc1nc(N2CCOCC2)nc2c1CCN(C(=O)C1(C#N)CC1)CC2 | -24.04
97 | Cc1c(C(C)NC2CSCCSC2)cnn1-c1ccc(F)cc1F (stereo not given) | 81.59
98 | CCOc1ncccc1CNS(=O)(=O)c1ccc2c(c1)CCCC(=O)N2 | 20.35
99 | CCc1c(C(=O)NCC(=O)OCC2CC2)cnn1-c1ccc(C)cc1 | -14.3
100 | O=C(NC1CCS(=O)(=O)c2ccccc21)c1sccc1C1CC1 (stereo not given) | -10.14

— ChEMBL document CHEMBL4513216, “Probing the Open Global Health Chemical Diversity Library for Multistage-Active Starting Points for Next-Generation Antimalarials” (ACS Infect Dis, 2020)
